# Activity calls are given as the source filed them.
# What was measured:
# [1] = system: Plasmodium falciparum Sir2 (PF13_0152, Sir2A); assay: pfSir2 binders on small-molecule microarrays, primary screen, biochemical, small-molecule microarray, 635 nm fluorescence (AID 1098); conditions: small-molecule microarray binding, fluorescence 635 nm; higher = more signal;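 also: score merges spot fluorescence intensity with its signal-to-noise ratio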
# [2] = small-molecule microarray binders of probe aDKK1, primary screen, biochemical, biotinylated probe, 635/667 nm fluorescence (AID 1099); conditions: higher = more signal;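 also: score merges 667nm spot fluorescence with signal to noise across triplicate slides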
# [3] = small-molecule microarray binders of probe aCHRDL2, primary screen, biochemical, biotinylated probe, 635/667 nm fluorescence (AID 1100); conditions: higher = more signal
# [4] = splicing luciferase reporter signal modulators, primary screen, spliceosome inhibition project, cell-based, HEK293, splice +/- reporter (AID 1101); conditions: luminescence, 24 h, higher = more signal, called active from +8 up or from −8 down;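 also: HEK293 cells carrying a splicing-competent luciferase reporter gene; test concentration not given here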
# [5] = molecular target: Fibroblast growth factor 10 (Homo sapiens) (UniProt O15520); assay: FGF10 binders on small-molecule microarrays, primary screen, biochemical, small-molecule microarray, 635 nm fluorescence (AID 1102); conditions: FGF10 binding, fluorescence 635 nm, higher = more signal
# Chain of Fibroblast growth factor 10 (Homo sapiens) (O15520 whole entry, looked up): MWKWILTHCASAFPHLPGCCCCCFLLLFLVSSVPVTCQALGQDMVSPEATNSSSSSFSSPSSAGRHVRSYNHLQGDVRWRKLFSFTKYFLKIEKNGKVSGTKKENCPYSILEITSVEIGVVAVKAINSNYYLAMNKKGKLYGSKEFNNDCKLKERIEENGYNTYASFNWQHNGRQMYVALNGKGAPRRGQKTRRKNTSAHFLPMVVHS
# [6] = system: glycogen synthase kinase-3 (GSK3A per assay name; protocol says GSK3B); assay: GSK3 binders on small-molecule microarrays, primary screen, biochemical, small-molecule microarray, 635 nm fluorescence, GSK3A (AID 1103); conditions: small-molecule microarray binding, fluorescence 635 nm; higher = more signal; also: the record names both GSK3A and GSK3B
# [7] = molecular target: Epidermal growth factor receptor (Homo sapiens) (UniProt P00533); assay: EGFR binders on small-molecule microarrays, primary screen, biochemical, small-molecule microarray, 635 nm fluorescence (AID 1104); conditions: EGFR binding, higher = more signal;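 also: score merges 667 nm emission intensity with spot signal to noise over triplicate slides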
# Chain of Epidermal growth factor receptor (Homo sapiens) (P00533 whole entry, looked up): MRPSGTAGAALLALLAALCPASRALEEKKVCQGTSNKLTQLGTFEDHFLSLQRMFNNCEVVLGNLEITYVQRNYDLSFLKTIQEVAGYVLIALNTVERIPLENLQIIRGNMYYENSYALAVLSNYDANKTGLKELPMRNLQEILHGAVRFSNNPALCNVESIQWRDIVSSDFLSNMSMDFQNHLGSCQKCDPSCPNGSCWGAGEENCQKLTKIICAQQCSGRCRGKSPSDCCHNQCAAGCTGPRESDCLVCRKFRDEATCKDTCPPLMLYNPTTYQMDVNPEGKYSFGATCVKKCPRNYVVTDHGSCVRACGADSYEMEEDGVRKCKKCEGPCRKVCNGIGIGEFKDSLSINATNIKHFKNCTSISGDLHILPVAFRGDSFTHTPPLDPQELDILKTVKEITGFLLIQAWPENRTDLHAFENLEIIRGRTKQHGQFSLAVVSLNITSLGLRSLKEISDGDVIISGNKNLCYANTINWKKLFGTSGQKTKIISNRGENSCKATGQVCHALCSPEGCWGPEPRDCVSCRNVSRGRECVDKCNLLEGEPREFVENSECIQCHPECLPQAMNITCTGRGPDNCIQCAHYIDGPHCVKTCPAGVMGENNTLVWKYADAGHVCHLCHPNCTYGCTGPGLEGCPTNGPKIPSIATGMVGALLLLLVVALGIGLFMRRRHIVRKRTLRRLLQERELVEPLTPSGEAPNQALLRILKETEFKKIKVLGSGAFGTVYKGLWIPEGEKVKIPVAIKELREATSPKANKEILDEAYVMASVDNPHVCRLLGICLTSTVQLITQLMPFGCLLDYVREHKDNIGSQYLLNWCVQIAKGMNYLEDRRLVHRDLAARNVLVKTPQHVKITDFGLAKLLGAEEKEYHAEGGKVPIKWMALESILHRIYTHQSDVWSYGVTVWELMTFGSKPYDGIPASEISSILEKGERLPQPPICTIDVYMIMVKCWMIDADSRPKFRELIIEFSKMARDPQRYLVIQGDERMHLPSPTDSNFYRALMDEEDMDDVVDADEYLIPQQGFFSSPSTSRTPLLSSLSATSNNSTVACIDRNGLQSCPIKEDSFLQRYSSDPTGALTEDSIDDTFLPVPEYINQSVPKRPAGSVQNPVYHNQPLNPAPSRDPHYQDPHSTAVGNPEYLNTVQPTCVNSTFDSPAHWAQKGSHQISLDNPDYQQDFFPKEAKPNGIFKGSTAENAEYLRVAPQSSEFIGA
# [8] = molecular target: Follistatin-related protein 3 (Homo sapiens) (UniProt O95633); assay: FSTL3 binders on small-molecule microarrays, primary screen, biochemical, small-molecule microarray, 635 nm fluorescence (AID 1105); conditions: FSTL3 binding, higher = more signal;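 also: score merges emission near 667 nm and signal to noise per printed spot across three slides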
# Chain of Follistatin-related protein 3 (Homo sapiens) (O95633 whole entry, looked up): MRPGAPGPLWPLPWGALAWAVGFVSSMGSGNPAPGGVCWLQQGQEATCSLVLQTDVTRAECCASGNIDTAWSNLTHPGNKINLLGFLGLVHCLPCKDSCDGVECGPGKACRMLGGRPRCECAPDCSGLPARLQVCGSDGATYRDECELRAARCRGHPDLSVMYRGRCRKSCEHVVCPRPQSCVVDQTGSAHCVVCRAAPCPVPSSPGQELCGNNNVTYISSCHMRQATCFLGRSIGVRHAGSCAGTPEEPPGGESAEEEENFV
# [9] = molecular target: Dickkopf-related protein 1 (Homo sapiens) (UniProt O94907); assay: DKK1 binders on small-molecule microarrays, primary screen, biochemical, small-molecule microarray, 635 nm fluorescence scan (AID 1106); conditions: DKK1 binding, higher = more signal;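 also: score merges emission near 667 nm with signal to noise over three replicate slides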
# Chain of Dickkopf-related protein 1 (Homo sapiens) (O94907 whole entry, looked up): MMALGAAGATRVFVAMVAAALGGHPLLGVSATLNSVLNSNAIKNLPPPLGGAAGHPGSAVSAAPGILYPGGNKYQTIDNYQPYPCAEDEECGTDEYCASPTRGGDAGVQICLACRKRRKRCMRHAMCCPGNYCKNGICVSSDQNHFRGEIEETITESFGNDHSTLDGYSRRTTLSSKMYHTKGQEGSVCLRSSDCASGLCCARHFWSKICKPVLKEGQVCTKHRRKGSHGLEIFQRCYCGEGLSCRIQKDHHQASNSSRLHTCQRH
# [10] = system: Inhibin beta A chain (activin A); assay: INHBA (activin A) binders on microarrays, primary screen, biochemical, small-molecule microarray, 635 nm fluorescence scan (AID 1107); conditions: small-molecule microarray binding, higher = more signal;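 also: mouse activin A protein probed at 4.33 µg/mL on printed slides; score merges bound-protein fluorescence near 667 nm with spot signal-to-noise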
# [11] = system: Human papillomavirus type 1a protein E7 (residues 44-93); assay: HPV1a E7 fragment binders on microarrays, primary screen, biochemical, small-molecule microarray, residues 44-93, 635 nm fluorescence (AID 1108); conditions: small-molecule microarray binding, fluorescence 635 nm; higher = more signal;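 also: E7 fragment applied at 1 µg/mL in TBST for 1 h at 4 C; score combines spot fluorescence with its signal to noise ratio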
# [12] = modulators of HCV replicon luciferase signal, primary screen, HCV replication inhibitor project, Huh7 cells, luciferase reporter (AID 1109); conditions: 48 h, higher = more signal;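 also: huh7 hepatoma cells harbouring a luciferase neomycin HCV replicon reporter; luciferase luminescence as measure of HCV replicon replication; test concentration not given here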
# [13] = molecular target: Left-right determination factor 2 (Homo sapiens) (UniProt O00292); assay: LEFTY2 binders on small-molecule microarrays, primary screen, biochemical, small-molecule microarray, 635 nm fluorescence scan (AID 1110); conditions: LEFTY2 binding, higher = more signal
# Chain of Left-right determination factor 2 (Homo sapiens) (O00292 whole entry, looked up): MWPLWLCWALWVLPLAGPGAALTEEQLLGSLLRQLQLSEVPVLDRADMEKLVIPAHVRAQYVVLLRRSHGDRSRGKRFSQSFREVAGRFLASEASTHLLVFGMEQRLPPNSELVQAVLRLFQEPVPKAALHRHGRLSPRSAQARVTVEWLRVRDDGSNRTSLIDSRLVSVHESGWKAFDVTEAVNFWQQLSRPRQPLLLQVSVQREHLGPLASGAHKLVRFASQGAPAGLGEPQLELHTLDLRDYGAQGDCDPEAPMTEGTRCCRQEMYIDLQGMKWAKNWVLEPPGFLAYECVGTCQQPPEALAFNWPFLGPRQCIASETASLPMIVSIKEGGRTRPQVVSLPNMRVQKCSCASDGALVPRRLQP
# [14] = molecular target: Calmodulin-1 (Homo sapiens) (UniProt P0DP23); assay: CALM1 binders on microarrays, EGTA buffer, profiling panel, biochemical, small-molecule microarray, Cy5-labelled CALM1 (AID 1111); conditions: Cy5-CALM1 binding fluorescence, higher = more signal;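 also: labelled calmodulin applied in Tris saline Tween buffer holding calcium plus EGTA and DTT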
# [15] = molecular target: Calmodulin-1 (Homo sapiens) (UniProt P0DP23); assay: calcium-bound CALM1 binders on microarrays, profiling panel, artefact control for SMM control-protein annotation, biochemical, small-molecule microarray, Cy5-labelled CALM1, plus calcium (AID 1112); conditions: Cy5-CALM1 binding fluorescence, higher = more signal;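 also: score merges spot fluorescence with signal to noise from triplicate slides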
# [16] = small-molecule microarray binders of probe aWnt5a, primary screen, biochemical, biotinylated probe, 635/667 nm fluorescence (AID 1113); conditions: higher = more signal;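 also: score merges 667 nm fluorescence intensity with signal-to-noise per printed feature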
# [17] = small-molecule microarray binders of probe aShh, primary screen, biochemical, biotinylated probe, 635/667 nm fluorescence (AID 1114); conditions: higher = more signal;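 also: probe is biotin-labelled aShh protein from a stem cell growth factor screen; measures binding of labelled protein to compounds printed on the slide; score merges feature fluorescence at 667 nm with signal-to-noise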
# [18] = small-molecule microarray binders of probe aNog, primary screen, biochemical, biotinylated probe, 635/667 nm fluorescence (AID 1115); conditions: higher = more signal;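 also: probe is biotinylated aNog protein used at 0.15 µg/mL for 1 h at 4 C; z-score combines 667 nm fluorescence of each spot with its signal to noise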
# [19] = molecular target: Torsin-1A-interacting protein 1 (Homo sapiens) (UniProt Q5JTV8); assay: LAP1 binders from COS7 cell lysate, primary screen, small-molecule microarray, 635/667 nm fluorescence (AID 1116); conditions: COS7-hLAP1 lysate binding, 635 nm fluorescence, higher = more signal
# Chain of Torsin-1A-interacting protein 1 (Homo sapiens) (Q5JTV8 whole entry, looked up): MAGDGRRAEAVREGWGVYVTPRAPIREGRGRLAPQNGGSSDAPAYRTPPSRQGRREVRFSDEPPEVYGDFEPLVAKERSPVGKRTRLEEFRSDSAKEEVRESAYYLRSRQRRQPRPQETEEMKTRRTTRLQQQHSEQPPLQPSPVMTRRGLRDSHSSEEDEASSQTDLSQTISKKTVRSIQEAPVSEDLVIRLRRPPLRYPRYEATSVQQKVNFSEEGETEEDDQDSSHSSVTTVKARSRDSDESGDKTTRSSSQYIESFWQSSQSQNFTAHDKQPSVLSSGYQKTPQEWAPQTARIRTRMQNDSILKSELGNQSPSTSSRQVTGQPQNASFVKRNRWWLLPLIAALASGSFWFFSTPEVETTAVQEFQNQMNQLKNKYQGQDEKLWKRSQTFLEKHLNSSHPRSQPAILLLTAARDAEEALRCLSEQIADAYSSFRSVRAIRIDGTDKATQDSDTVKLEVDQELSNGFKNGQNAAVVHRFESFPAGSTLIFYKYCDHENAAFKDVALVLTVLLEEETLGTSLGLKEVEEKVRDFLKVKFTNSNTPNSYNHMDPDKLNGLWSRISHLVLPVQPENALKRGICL
# [20] = molecular target: Alpha-bungarotoxin (Bungarus multicinctus) (UniProt P60615); assay: alpha-bungarotoxin binders on microarray, profiling panel, artefact control for SMM control protein annotation, biochemical, small-molecule microarray, Alexa647 label, 635/667 nm fluorescence (AID 1117); conditions: alpha-BTX-A647 binding fluorescence, higher = more signal
# Chain of Alpha-bungarotoxin (Bungarus multicinctus) (P60615 whole entry, looked up): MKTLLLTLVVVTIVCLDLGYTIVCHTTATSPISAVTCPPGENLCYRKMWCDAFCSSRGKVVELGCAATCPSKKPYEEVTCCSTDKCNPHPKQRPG
SMILES,composite z-score [1],composite z-score [2],composite z-score [3],z-score [4],composite z-score [5],composite z-score [6],composite z-score [7],composite z-score [8],composite z-score [9],composite z-score [10],composite z-score [11],z-score [12],composite z-score [13],composite z-score [14],composite z-score [15],composite z-score [16],composite z-score [17],composite z-score [18],composite z-score [19],composite z-score [20]
COc1ccc([C@H]2C[C@H]3C(Br)=C[C@@H]2C(=O)[C@]32CO2)cc1,0.0371,-0.308,-0.193,-0.613 (inactive),-0.105,-0.515,0.427,0.202,1.03,1.52,-0.693,-2.46,0.446,-0.0833,-0.798,0.0136,-0.138,-0.158,0.252,0.29
COc1cc2c(cc1O)C(C1CC1)N(Cc1cc3c(cc1Br)OCO3)CC2 (stereo not given),0.802,-0.197,0.655,-0.39 (inactive),-1.02,-1.26,-1.12,-1.35,-0.948,-0.13,0.0206,-3.51,-1.25,-0.515,-0.58,-0.124,-0.134,-0.33,-0.447,-0.745
O=C(C1N=C(c2ccc(OCCCO)cc2)N(c2ccccc2)O1)N1CCOCC1 (stereo not given),0.298,0.56,0.538,-0.799 (inactive),1.46,1.3,0.0096,0.695,0.858,0.315,1.37,-2.11,0.677,1.29,0.335,-0.0445,0.465,-0.492,0.832,1.12
CN1C(=O)[C@]2(Cc3ccccc3)N=C(c3ccc(OCCCO)cc3)O[C@@H]2c2ccccc21,1.19,0.566,0.913,-1.18 (inactive),1.33,1.28,0.367,0.459,0.505,1.14,1.46,-1.36,0.235,0.33,-0.323,0.0761,0.0469,0.849,1.3,0.51
COCC(=C=CC[C@H](O)c1ccccc1OCCO)C[C@H](O)c1cc(Cl)cc(Cl)c1O,0.588,-0.141,-0.0448,-0.705 (inactive),1.62,0.702,-0.0335,0.897,-0.0154,0.282,1.31,-4.43,0.223,0.068,-0.596,0.0357,0.207,0.464,0.743,1.08
CC(C)C[C@H]1NC(=O)[C@@]23C(=O)N[C@@H](Cc4ccccc4)C2[C@H](C)[C@@]2(C)O[C@H]2C3/C=C/C/C=C\CNC(=O)[C@H](Cc2ccccc2)NC1=O (stereo not given in full),0.777,-0.283,-0.471,0.000958 (inactive),0.903,0.47,0.447,0.816,0.599,0.867,1.06,-1.32,0.452,-0.434,-0.578,-0.0735,-0.0553,-0.194,-0.225,-0.0973
COC(=O)[C@@]1(Cc2ccc(F)cc2)[C@@H]2[C@@H](CC(=O)[C@H]2CC(=O)C(=O)N(C)C)CN1C(=O)c1ccccc1,0.532,1.21,1.19,-0.191 (inactive),0.849,1.09,0.251,1.32,-0.598,0.793,1.44,-2.53,-0.211,1.29,0.352,0.24,0.522,1.41,1.08,1.15
CC1(C)[C@@H]2CC(C(O)C3C=CC4C(=O)N(c5ccccc5)C(=O)C4N3Nc3ccccc3)=C[C@H]1C2 (stereo not given in full),0.576,0.592,0.663,0.99 (inactive),0.104,0.33,-0.316,0.114,0.011,1.2,0.455,-0.595,-0.158,0.718,-0.374,0.0044,0.241,-0.43,0.873,0.577
COCCCNC(=O)[C@@]1(Cc2ccccc2N=[N+]=[N-])N=C(c2ccc(OCCCO)cc2)O[C@H]1c1ccccc1N=[N+]=[N-],1.34,1.04,1.25,1.87 (inactive),0.935,0.82,0.372,0.937,-0.138,0.797,0.852,-2.86,0.431,1.72,0.686,0.168,-0.477,1.43,0.561,1.74
COc1ccc([Si](C)(C)[C@@H]2[C@@H](CCO)O[C@]3(C(=O)N(Cc4ccc(N5C(=O)COc6ccccc65)cc4)c4ccccc43)[C@H]2C)cc1,1.31,0.146,0.147,-1.68 (inactive),0.808,0.522,0.334,0.469,0.129,0.678,-0.674,-4.99,0.88,1.51,0.879,0.199,-0.0146,-0.394,0.572,0.896
[N-]=[N+]=Nc1ccccc1C[C@]1(C(N)=O)N=C(c2ccc(OCCCO)cc2)O[C@H]1c1ccccc1,1.13,0.0609,0.875,0.297 (inactive),0.181,0.532,-1.44,-0.255,-0.748,0.511,1.43,-0.947,-0.932,1.59,0.0189,-0.0721,0.0723,-0.235,2.05,1.03

# From PubChem BioAssay
